Screening data as filed in PubChem BioAssay.
Mdm2 MdmX PPI: human Mdm2/MdmX binding inhibition | SaOS-2 split-luciferase Mdm2/MdmX complementation, luminescence | O15151+Q00987 | inhibition, % at 8 µM | actives 3% (n = 330,000);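 active means inhibition of at least 50% at 8 µM in the primary screen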
Target sequence (O15151 whole entry, looked up): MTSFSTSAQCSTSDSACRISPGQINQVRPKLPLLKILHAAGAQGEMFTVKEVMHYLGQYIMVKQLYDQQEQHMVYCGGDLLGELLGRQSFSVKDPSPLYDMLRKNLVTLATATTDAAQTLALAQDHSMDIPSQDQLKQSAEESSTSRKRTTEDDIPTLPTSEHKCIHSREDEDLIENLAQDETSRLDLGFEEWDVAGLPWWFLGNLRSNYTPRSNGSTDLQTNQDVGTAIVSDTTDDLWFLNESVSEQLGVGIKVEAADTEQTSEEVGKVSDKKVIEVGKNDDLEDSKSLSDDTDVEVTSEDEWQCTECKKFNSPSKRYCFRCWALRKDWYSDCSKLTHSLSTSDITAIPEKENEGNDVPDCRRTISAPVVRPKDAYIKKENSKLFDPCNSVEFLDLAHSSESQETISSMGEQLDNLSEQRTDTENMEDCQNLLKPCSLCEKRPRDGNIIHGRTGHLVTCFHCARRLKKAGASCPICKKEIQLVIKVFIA
Target sequence (Q00987 whole entry, looked up): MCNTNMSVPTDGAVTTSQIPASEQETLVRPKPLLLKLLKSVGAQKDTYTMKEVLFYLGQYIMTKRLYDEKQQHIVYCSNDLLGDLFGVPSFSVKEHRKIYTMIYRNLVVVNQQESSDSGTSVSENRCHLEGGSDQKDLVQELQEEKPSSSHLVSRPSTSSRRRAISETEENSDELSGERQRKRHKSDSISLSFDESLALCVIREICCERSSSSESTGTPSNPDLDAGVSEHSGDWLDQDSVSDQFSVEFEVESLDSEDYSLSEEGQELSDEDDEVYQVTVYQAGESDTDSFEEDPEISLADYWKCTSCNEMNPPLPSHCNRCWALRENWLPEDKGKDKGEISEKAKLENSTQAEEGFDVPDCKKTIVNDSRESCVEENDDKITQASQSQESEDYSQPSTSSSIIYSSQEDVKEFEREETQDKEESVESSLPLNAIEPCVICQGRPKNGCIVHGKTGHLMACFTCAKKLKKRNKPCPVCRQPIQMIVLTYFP
Beta cell apopt: blocks beta cell apoptosis; actives 0.8% (n = 300,000); protection from apoptosis, % (no concentration beside the values); INS-1E cytokine-induced death, ATP luminescence, 48 h; percent of positive-control rescue, neutral wells zero;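 active means Every replicate reaches about 75%, or at least half do and their mean reaches it too, limit read from the data; inconclusive means At least half of replicates reach the limit but their mean does not; inactive means Under half of replicates reach the limit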;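 further: higher means more ATP so stronger rescue from cytokine killing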
MPTP block: inhibitors of mitochondrial permeability transition pore; isolated mouse mitochondria, Ca2+ swelling absorbance, 30 min; inhibition, % at 10 µM; actives 1.4% (n = 360,000); AID 602449;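 active means inhibition of 50% or more, scaled per plate between neutral and stimulator controls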
Calb FLC: affects C. albicans growth with fluconazole | AID 1979 | C. albicans CaCi-2 (fluconazole-resistant clinical isolate) + fluconazole, Alamar Blue growth, 48 h | actives 0.57% (n = 300,000) | growth inhibition, % (no concentration beside the values);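 active means growth inhibition above about 58% in most replicates, limit read from the data, passing the limit was not always enough; inconclusive means exactly half the replicates above a set limit; inactive means most replicates below a set limit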;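 further: all wells also contain fluconazole at 8 µg/ml as a sub-toxic cotreatment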
CSC inhib: cancer stem cell inhibition; cancer stem cell-like cells viability, luminescence; inhibition, % at 7.5 µM; actives 1.1% (n = 300,000); AID 2717; in the data active means inhibition above about 75%; inconclusive means no clear call, values can overlap the other calls; tested in HMLE shEcad cells
Mdm2-MdmX conf: human Mdm2/MdmX binding inhibition, confirmed; shares compounds with Mdm2 MdmX PPI; luminescent assay; inhibition, % at 8 µM; actives 55% (n = 10,000); in the data active means inhibition above about 40%
Full FLuc ctr: inhibits full-length luciferase, flagging false Mdm2/MdmX hits; SaOS-2 full-length luciferase counterscreen, luminescence; AID 504607; inhibition, % at 8 µM; shares compounds with Mdm2 MdmX PPI; actives 77% (n = 6,200);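 active means mean inhibition at 8 µM reaching about 37%, which flags the compound as non-specific, limit read from the data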;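 further: p53-null SaOS-2 cells with luciferase driven by a doxycycline-inducible promoter; compound on cells about two nights before reading with doxycycline added after day one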
Of the large screens only hits and unclear results are named; the others gave an inactive call (follow-up assays come after a bar, where shown). Only some compounds are listed: those with a hit (about 4.8% of all), similar ones and a draw of the others.

Cc1ccccc1C(=O)Nc1ccc(-c2nc3ccc(C(=O)c4ccccc4)cc3[nH]2)cc1	Mdm2 MdmX PPI 66.6, CSC inhib 83.6 | Mdm2-MdmX conf inactive | Full FLuc ctr 46.3
C[C@H]1CN([C@@H](C)CO)S(=O)(=O)c2ccc(Br)cc2O[C@H]1CN(C)S(=O)(=O)c1ccccc1	none (no result: Mdm2 MdmX PPI, Beta cell apopt, Calb FLC, CSC inhib)
Cc1cnc(NC(=O)c2cc(S(=O)(=O)N(C)C)ccc2N2CCCC2)s1	Mdm2 MdmX PPI 53 (no result: Calb FLC) | Mdm2-MdmX conf inactive | Full FLuc ctr 50
CCN(CC)C(=O)CN1C(=O)/C(=C/c2ccccc2)SC1=S	Mdm2 MdmX PPI 63.3 | Mdm2-MdmX conf 45.2 | Full FLuc ctr inactive
CN1CCN(c2cc(-c3cc(O)c4ncccc4c3)ccn2)CC1	Mdm2 MdmX PPI 60 (no result: Calb FLC) | Mdm2-MdmX conf 45 | Full FLuc ctr inactive
O=C(NC(c1ccccc1)C(Cl)Cl)c1ccccc1 (stereo not drawn)	none (no result: CSC inhib)
Cc1nc2ccc(NC(=O)COc3ccccc3[N+](=O)[O-])cc2s1	none (no result: CSC inhib)
COc1ccc(NC(=O)c2cc(CN3C(=O)c4ccccc4C3=O)ccc2OC)cn1	Mdm2 MdmX PPI 52.9 | Mdm2-MdmX conf inactive
Cc1cccc(OCCNC(=O)c2cccc(Oc3ccc(C(F)(F)F)cc3[N+](=O)[O-])c2)c1	CSC inhib inconclusive
CCc1ccc(Nc2nc(N)nc(CSc3nnnn3-c3ccccc3)n2)cc1	Mdm2 MdmX PPI 59.5 | Mdm2-MdmX conf 62.5 | Full FLuc ctr 47.7
CCc1nnc(NC(=O)CSc2n[nH]c(-c3ccccc3O)n2)s1	none
CCN1CCN(C(=O)c2cc(COc3ccc4ncccc4c3)on2)CC1	none
CCS(=O)(=O)N1Cc2ccccc2CC1C(=O)Nc1nc2ccccc2s1 (stereo not drawn)	Mdm2 MdmX PPI 59 | Mdm2-MdmX conf 70 | Full FLuc ctr 162
COc1ccc(C(=O)OCC(=O)c2c(N)n(C)c(=O)n(C)c2=O)c(OC)c1OC	none (no result: Calb FLC)
CCc1nnc(NC(=O)CSc2nnc(-c3ccccc3O)n2-c2ccc(C)cc2C)s1	Mdm2 MdmX PPI 62.6 | Mdm2-MdmX conf 53.1 | Full FLuc ctr 61.0
O=C(/C=C\c1ccco1)Nc1cc([N+](=O)[O-])ccc1F	Mdm2 MdmX PPI 59.1 (no result: CSC inhib) | Mdm2-MdmX conf 57.9 | Full FLuc ctr 123.5
NC(=O)NOCc1ccc(Cl)cc1Cl	none
CCN1C(=O)/C(=C2/Sc3ccc(OC)cc3N2C)SC1=Nc1cccc(O)c1	Mdm2 MdmX PPI 96.9 | Mdm2-MdmX conf inactive
COc1ccccc1-n1c(SCC(=O)NC2CCS(=O)(=O)C2)nc2cc([N+](=O)[O-])ccc21 (stereo not drawn)	none
COc1cnc(-c2ccccn2)nc1Oc1ccccc1Cl	none
Cc1ccc(Cl)cc1N1CCN(C(=O)CN(c2ccccc2)S(=O)(=O)N(C)C)CC1	none
O=C(/C=C/c1ccc(OC2CSC2)cc1)c1ccccc1	none
CC(=O)Nc1ccc(SCC(=O)c2cc(C)n(Cc3cccs3)c2C)cc1	Mdm2 MdmX PPI 74, CSC inhib 106 | Mdm2-MdmX conf inactive
Cc1nc(SCC(=O)Nc2ccccc2C(F)(F)F)c(C#N)c(C)c1CC(=O)c1ccc(Br)cc1	Mdm2 MdmX PPI 53 (no result: MPTP block) | Mdm2-MdmX conf inactive
COC(=O)[C@H](CC(C)C)NS(=O)(=O)c1ccc(F)cc1Br	none (no result: Mdm2 MdmX PPI, Beta cell apopt, Calb FLC, CSC inhib)
CC1(C)C=Cc2c(c3c(c4c(=O)c(-c5ccc(O)cc5)coc24)OC(C)(C)CC3)O1	Mdm2 MdmX PPI 75.5, CSC inhib 100.2 | Mdm2-MdmX conf inactive
CCOc1ncccc1C(=O)Nc1ccc(C(=O)Nc2ccc(OC)cc2)cc1	Mdm2 MdmX PPI 71.9 (no result: Calb FLC, CSC inhib) | Mdm2-MdmX conf inactive
O=C(/C=C/c1ccc(Cl)cc1)N(c1ccccn1)C1CCCCC1	none
COc1ccc(-n2cc(-c3ccccc3)c3c(N4CC(C)OC(C)C4)ncnc32)cc1 (stereo not drawn)	Mdm2 MdmX PPI 63.8 | Mdm2-MdmX conf 50.0 | Full FLuc ctr 84.1
NC(=O)C1CCN(c2nc(-c3ccc4c(c3)OCCO4)cs2)CC1	none (no result: MPTP block, Calb FLC)
O=C(Nc1ccc(F)cc1)N[C@H]1CC[C@H](CCNS(=O)(=O)c2cccc(Cl)c2)O[C@@H]1CO	none (no result: Mdm2 MdmX PPI, Beta cell apopt, Calb FLC, CSC inhib)
CCn1c(-c2cc(-c3ccc(C)c(C)c3)nc3ccccc23)n[nH]c1=S	none (no result: MPTP block)
CCn1c(=O)oc2cc(NC(=O)CCl)ccc21	Mdm2 MdmX PPI 66.2 | Mdm2-MdmX conf inactive
NS(=O)(=O)c1ccc(N/N=C/c2ccccc2C(=O)O)c([N+](=O)[O-])c1	none
Cc1ccc2nc(N(CCCN(C)C)C(=O)c3ccc4c(c3)CCCC4)sc2c1	Mdm2 MdmX PPI 50.6 | Mdm2-MdmX conf inactive
COc1ccc(/C=C2\CCCCC2=O)cc1	none
COc1ccc2c(C(=O)NCc3ccc4c(c3)OCO4)c(-c3ccc(S(C)(=O)=O)cc3)sc2c1	Mdm2 MdmX PPI 84.4, Beta cell apopt inconclusive (no result: Calb FLC, CSC inhib) | Mdm2-MdmX conf inactive
COc1ccc(-c2cc(-c3c(O)c(OC)c4occc4c3OC)[nH]n2)cc1OC	Mdm2 MdmX PPI 60.2 | Mdm2-MdmX conf inactive | Full FLuc ctr 93.3
Cc1cccc(N=Nc2ccc(O)c3ncccc23)c1	Mdm2 MdmX PPI 73.4, Beta cell apopt 88.1, CSC inhib 99.0 | Mdm2-MdmX conf 89.2 | Full FLuc ctr inactive
O=c1[nH]c(/C=C/c2ccccc2Cl)nc2ccccc12	none (no result: Beta cell apopt, CSC inhib)
CCC(=O)Nc1cccc(C2=NOC3(C2)C[C@@H](C(N)=O)N(C(=O)C(c2ccccc2)c2ccccc2)C3)c1 (stereo partly drawn)	none
O=C(/C=C/c1ccc([N+](=O)[O-])cc1)OCC(=O)N1CCCC1	none (no result: Calb FLC)
CNc1ccc(N=Nc2cccc3ncccc23)cc1	none (no result: Mdm2 MdmX PPI, Beta cell apopt, Calb FLC, CSC inhib)
C#CCOCCOCCOCCNc1nc(N2CCN(C(=O)[C@H](CCCCN)n3cc([C@@H](N)C(C)CC)nn3)CC2)nc(N2CCN(C(=O)[C@H](CCCCN)n3cc([C@@H](N)CO)nn3)CC2)n1 (stereo partly drawn)	none (no result: MPTP block)
Cc1ccc(C)c(Nc2nc3c(S(=O)(=O)c4ccccc4)nnn3c3ccccc23)c1	none
O=C(CCCN1C(=O)/C(=C\c2ccccc2)SC1=S)N1CCOCC1	Mdm2 MdmX PPI 51.0 (no result: Calb FLC) | Mdm2-MdmX conf inactive
C=CCc1cccc(/C=N/NC(=O)CCC(=O)Nc2ccc(C)cc2)c1O	Mdm2 MdmX PPI 65.1, Beta cell apopt 90.4 | Mdm2-MdmX conf 65.2 | Full FLuc ctr 52.2
CCCCOC(=O)CSc1nc(N)c(C#N)c(-c2ccc(OCC)cc2)c1C#N	none
CC(Sc1nnc(CN2CCCC2)n1Cc1ccccc1)C(=O)Nc1ccc(F)c(F)c1F (stereo not drawn)	none (no result: Mdm2 MdmX PPI, Beta cell apopt, Calb FLC, CSC inhib)
COc1ccc(S(=O)(=O)Nc2ccccc2OC)cc1NC(=O)c1cc2ccccc2oc1=O	Mdm2 MdmX PPI 73 | Mdm2-MdmX conf inactive
O=C(CNC(=O)c1ccccc1)OC(C(=O)O)c1ccc(F)cc1 (stereo not drawn)	none (no result: Mdm2 MdmX PPI, Beta cell apopt, Calb FLC, CSC inhib)
COC(=O)c1ccc(CNC(=O)/C=C/[C@H]2O[C@@H](n3cc(C)c(=O)[nH]c3=O)C[C@@H]2O)cc1	none (no result: Mdm2 MdmX PPI, Beta cell apopt, Calb FLC, CSC inhib)
Cc1cc(N/N=C/c2ccc(Cl)cc2Cl)nc(NCc2ccccc2)n1	Mdm2 MdmX PPI 71, CSC inhib inconclusive (no result: Beta cell apopt) | Mdm2-MdmX conf inactive
CCOc1ccc(-n2nnnc2SCC(=O)Nc2ccc(NC(C)=O)cc2)cc1	Mdm2 MdmX PPI 57.3 | Mdm2-MdmX conf inactive
N#CC(C#N)=c1ccc2c(c1)N1C(c3ccccc3)=CC(c3ccccc3)C3CCCCC31N=2 (stereo not drawn)	Mdm2 MdmX PPI 61 | Mdm2-MdmX conf inactive
